Bioassay records deposited in PubChem by several laboratories.
Compounds with a hit are over-represented: about 2.6% of the library has one in this group of screens.
697 NFkB inh: lowers PMA/ionomycin-induced NF-kB signal in 697 B cells; 697 B-cell NF-kB luciferase reporter, 16 h; 0.33% of 330,000 active; inhibition, % at 4 µM; in the data active means inhibition above about 35%
TAG inh: reduces triacylglycerol accumulation in H9c2 cells | Nile Red lipid (TAG) fluorescence; cells loaded with 200 µM oleic acid | inhibition, % at 12.5 µM | 0.66% of 230,000 active | AID 651582;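 active means pattern-corrected inhibition of lipid staining of at least 50% with the nuclear-stain viability signal not falling by more than 50%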;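 further: 0% = DMSO wells and 100% = triacsin C control wells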
Jurkat NFkB inh: inhibitors of the PMA/ionomycin-induced NF-kB reporter in Jurkat cells; PMA/ionomycin-induced NF-kB luciferase reporter, luminescence; inhibition, % at 4 µM; 0.53% of 330,000 active; AID 435003; in the data active means inhibition above about 50%
COUP-TFII inh: blocks human COUP-TFII nuclear receptor | 0.7% of 370,000 active | P24468 | inhibition, % at 8.6 µM | HEK293T NGFI-A luciferase reporter, luminescence;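 active means inhibition above a per-plate cutoff, mean inhibition of test wells between control levels plus 3 SD, cut at about 38% in these data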;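 further: cells cotransfected with COUP-TFII expression vector driving the NGFI-A reporter; 0% = median of COUP-TF2 test wells and 100% = reporter-only cells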
Target sequence (P24468 whole entry, looked up): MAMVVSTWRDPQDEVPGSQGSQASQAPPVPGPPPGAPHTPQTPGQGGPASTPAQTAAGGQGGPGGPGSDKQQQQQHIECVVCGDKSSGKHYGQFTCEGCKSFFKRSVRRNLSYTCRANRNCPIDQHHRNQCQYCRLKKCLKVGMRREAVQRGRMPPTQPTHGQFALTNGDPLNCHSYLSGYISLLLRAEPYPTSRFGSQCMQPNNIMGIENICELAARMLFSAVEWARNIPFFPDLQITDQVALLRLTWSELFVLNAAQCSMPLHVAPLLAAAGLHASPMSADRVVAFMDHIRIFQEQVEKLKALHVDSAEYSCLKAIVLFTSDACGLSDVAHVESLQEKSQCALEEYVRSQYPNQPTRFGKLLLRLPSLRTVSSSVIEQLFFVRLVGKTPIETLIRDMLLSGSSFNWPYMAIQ
Cardio protect: protects H9c2 cardiomyocytes from peroxide injury; AID 588492; H2O2 injury protection, ATPLite, 2 h; 0.63% of 360,000 active; protection from H2O2 cell death, % at 20 µM;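 active means compounds giving at least 50% protection of heart cells from peroxide-induced death in the single-dose screen, raw or plate-pattern-corrected value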;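 further: 0% = DMSO wells with peroxide and 100% = DMSO wells without peroxide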
Gli-Sufu block: blocks Gli-Sufu signaling in a luciferase reporter; inhibition, % at 5 µM; AID 588413; Sufu-KO-LIGHT fibroblasts, Gli luciferase reporter luminescence; 0.74% of 340,000 active;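 active means inhibition above about 55%, limit read from the data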;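 further: 0% = DMSO-treated cells and 100% = wells with medium but no cells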
* hit, by the source's call; · = not tested or not shown.

SMILES	697 NFkB inh	TAG inh	Jurkat NFkB inh	COUP-TFII inh	Cardio protect	Gli-Sufu block
COc1cc(NC(=O)c2ccc(-c3cn[nH]c3)c3ccoc23)cc(OC)c1OC	·	32	·	-54	66*	·
COC(=O)[C@]12C[C@H](CC(=O)N3CCOCC3)C(=O)N(Cc3ccco3)C1=C[C@H](C1CCCC1)O[C@@H]2C	·	·	·	-12	·	·
Cc1cccc(Nc2nc(-c3ccc(F)cc3)cs2)n1	-210	19	-129	-42	-2	-64
COc1ccccc1NC(=O)OC1CCC12CCCCC2 (stereo not drawn)	·	·	·	2	·	·
COCc1[nH]nc2c1C(c1ccc(C)cc1)N(Cc1ccccc1)C2=O (stereo not drawn)	·	·	·	13	·	·
COC(=O)[C@]12C[C@H](CC(=O)NCC3CCCCC3)C(=O)N(Cc3ccc(Cl)cc3Cl)C1=C[C@H](C(C)C)O[C@@H]2C1CC1	·	·	·	9	·	·
N#Cc1c(-c2ccco2)cc(-c2cccnc2)nc1N	-23	·	-14	6	87*	7
Cn1c(=O)[nH]c(=O)c2c1nc(NCCc1ccccc1)n2CC(O)COc1ccccc1 (stereo not drawn)	-14	·	-12	11	60*	1
COC[C@@H]1CCCN1c1ccc2c(c1)OCCCN(C1CC1)S2(=O)=O	·	·	·	-5	·	·
Cc1cc(=O)[nH]c(SCC(=O)c2ccc(O)c(O)c2)n1	2	·	5	9	3	21
COc1ccccc1CNC(=O)CCNS(=O)(=O)c1ccc2[nH]c(=O)oc2c1	-47	·	-12	4	-3	57*
CC1(C)CC(NNCCC#N)=CC(=[N+]2CCCC2)C1	3	3	-5	-7	-4	5
Oc1ccc2ccccc2c1N=Nc1ccc(F)cc1	-15	58*	-9	-13	-10	3
O=C(NCCCn1ccnc1)C(=O)NCc1ccc(Cl)cc1	30	-14	-11	10	8	12
CCC(C)NC(=O)C1CCN(S(=O)(=O)c2ccc3[nH]c(=O)oc3c2)CC1 (stereo not drawn)	·	·	·	10	·	·
CC[C@H](CCCc1ccc(OC)cc1)CCC(=O)N(c1ccccc1)c1ccccc1	·	·	·	12	·	·
COc1ccc(-n2ncc3c2CC(C)(C)CC3NC(=O)Cc2nonc2C)cc1 (stereo not drawn)	6	·	8	-13	6	-2
CCOc1ccccc1C(=O)N/N=C/c1cccc2cccnc12	6	-7	-5	12	86*	13
CCOC(=O)C1CCN(C(=O)c2ccc3c(=O)n4nc(Nc5cc(C)ccc5C)sc4nc3c2)CC1	-26	·	-17	10	17	3
O=C(NCCc1ccccc1Cl)[C@@H]1CCCN1C(=O)[C@@H](NC(=O)N1CCOCC1)c1ccccc1	·	·	·	14	·	·
Nc1ccn([C@@H]2O[C@H](C(=O)N[C@H](Cc3ccccc3)C(=O)NCC(F)(F)F)[C@@H](O)[C@H]2O)c(=O)n1	·	·	·	-6	·	·
CC(=O)Nc1cc(C)nn1-c1nc2ccccc2s1	-39	11	-40	1	52*	4
COc1ccc(NC(=O)c2ccc(CNS(=O)(=O)c3cccc(OC)c3)cc2)cc1	-31	·	-29	7	2	2
O=C(Cc1c(F)cccc1Cl)NCC(=O)OCc1ccccc1	6	10	-5	5	-2	0
Cc1cc(C)n(-c2ccc3cccc(NS(C)(=O)=O)c3n2)n1	-23	-55	34	-4	88*	42
SMILES	697 NFkB inh	TAG inh	Jurkat NFkB inh	COUP-TFII inh	Cardio protect	Gli-Sufu block
COC(=O)C1CN(C2CCCC2)CCS(=O)(=O)N1Cc1ccc(Cl)cc1 (stereo not drawn)	·	·	·	19	·	·
N#Cc1cc(F)cc(OC[C@@H](O)CN2CCC(C(O)(c3ccccc3)c3ccccc3)CC2)c1	·	·	·	-16	·	·
Cc1cc(=O)[nH]c(NN=Cc2cc(Br)ccc2O)n1	·	32	·	16	42	76*
O=c1c(O)c(-c2cccs2)oc2ccc(Cl)cc12	22	·	11	-6	74*	28
N#C/C(=C/c1ccc(O)c(O)c1)C(=O)NCc1ccc(Cl)cc1	-101	·	-25	-4	65*	22
CCC(=O)Nc1cc2nn(-c3ccc(C)cc3)nc2cc1C	-240	3	-54	46*	-19	40
COC(=O)C1CN(Cc2ccccc2)CCS(=O)(=O)N1Cc1cn(Cc2ccccc2Br)nn1 (stereo not drawn)	·	·	·	10	·	·
COc1cc(-c2ccc3oc(-c4ccsc4)cc(=O)c3c2)cc(OC)c1OC	3	-40	-2	4	56*	30
Cc1nn(-c2ccccc2)c(Cl)c1C(=O)NC1CCCCC1	-7	-8	-13	-6	4	-12
O=C(CC(=O)N/N=C/c1ccccc1O)NCc1cccnc1	2	·	4	14	63*	-1
COC(=O)c1ccc(C(=O)OC)c(NC(=O)COC(=O)C23CC4CC(CC(O)(C4)C2)C3)c1	-7	2	-20	5	88*	-1
CSc1ccc(Cn2c(C)c(C(=O)NCc3ccc(C(C)C)cc3)sc2=O)cc1	·	-16	·	-1	-3	·
COc1ccc(OC)c(/C=C/c2ccc3cccc(O)c3n2)c1	-24	·	9	2	61*	·
COc1ccc(OC)c(C2CC(=O)c3c([nH]c(C(=O)OCC4CCCO4)c3C)C2)c1 (stereo not drawn)	8	·	0	-5	71*	12
O=C(c1cccc(S(=O)(=O)N2CCOCC2)c1)N1CCN(C/C=C/c2ccccc2)CC1	14	5	0	-9	-5	-10
CC(C)(C)c1cc(CCC(=O)N2CCC2)cc(C(C)(C)C)c1O	-4	·	2	9	-1	6
CC(C)c1cc(N2CCN(C(=O)c3ccco3)CC2)n2c(nc3ccccc32)c1C#N	6	21	-1	-26	52*	8
COc1ccccc1NS(=O)(=O)c1cc(NC(=O)CCc2nc3ccccc3c(=O)[nH]2)ccc1C	20	2	9	-2	94*	7
C=CCN(Cc1ccc2c(c1)OCO2)C(C#CCCCC)C(C)C (stereo not drawn)	·	·	·	-2	·	·
O=C(N/N=C/c1c(O)ccc2ccccc12)c1ccc(CO)nc1	-11	·	35	-17	59*	17
CC(C)CNC(=O)OCc1cn(Cc2ccccc2F)nn1	·	·	·	0	·	·
COc1ccc(OC)c(N(CC(=O)Nc2cccnc2)S(=O)(=O)c2ccc(OC)c(OC)c2)c1	-3	15	-2	-1	50*	-2
CN(C)CCNc1ccc2ncn3c4ccc(O)cc4c(=O)c1c23	·	75*	·	-43	1	25
Oc1ccc(C2=Nn3c(nnc3-c3ccco3)SC2)cc1O	-42	5	37	-20	69*	-6
